Test results: PubChem BioAssay (NCATS)
Results filed as inconclusive are left out. Entries that show only a call come without a potency. Activity calls are given as the source filed them. Unless noted, calls come from the whole dose curve.

How the values were obtained:
[1] = qHTS for Inhibitors of the Functional Ribonucleoprotein Complex (vRNP) of Lassa (LASV) Arenavirus: LASV Primary Screen - GLuc reporter signal (AID 1347082; calls by dose curve; tested in HEK293 reporter line; note: nearly all actives have a fitted effect of over 60% in size)
[2] = qHTS for Inhibitors of the Functional Ribonucleoprotein Complex (vRNP) of Lassa (LASV) Arenavirus: Viability assay - alamar blue signal for LASV Primary Screen (AID 1347083; calls by dose curve; tested in HEK293 reporter line; note: nearly all actives have a fitted effect of over 80% in size)
[3] = qHTS for Inhibitors of the Functional Ribonucleoprotein Complex (vRNP) of Lymphocytic Choriomeningitis Arenaviruses (LCMV): Viability assay - alamar blue signal for LCMV Primary Screen (AID 1347085; calls by dose curve; tested in HEK293 reporter line; note: nearly all actives have a fitted effect of over 80% in size)
[4] = target: Nucleoprotein (Lymphocytic choriomeningitis virus (strain Armstrong)) (UniProt P09992); experiment: qHTS for Inhibitors of the Functional Ribonucleoprotein Complex (vRNP) of Lymphocytic Choriomeningitis Arenaviruses (LCMV): LCMV Primary Screen - GLuc reporter signal (AID 1347086); note: nearly all actives have a fitted effect of over 70% in size
[5] = Cytotoxicity counterscreen for inhibitors of SARS-CoV-2 cell entry (AID 1645845); note: nearly all actives have a fitted effect of over 50% in size
Outline: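 Counterscreen run in the same HEK293-ACE2 line as the pseudotyped-particle entry assay, without particles. Viability after 48 h at 37 C was read as ATP luminescence, scaled between cell-containing and cell-free wells.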

[6] = Primary qHTS to identify inhibitors of SARS-CoV-2 cell entry (AID 1645846); conditions: activity change, negative = inhibition: at 57.1 µM (top of the series) unless noted; note: nearly all actives have a fitted effect of over 45% in size
Outline: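 HEK293-ACE2 (Expi293F, stable hACE2), 1500 cells/well, o/n 37C; cpd 23 nL pin, 1 h; MLV-PP w/ SARS-CoV-2-S (Wuhan-Hu-1, Δ19 C-term); 48 h 37C; Bright-Glo luminescence; normalized vs S-PP and bald PP.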
Potency is the fitted concentration of half-maximal effect.

Sequence of Nucleoprotein (Lymphocytic choriomeningitis virus (strain Armstrong)) (P09992 whole entry, looked up): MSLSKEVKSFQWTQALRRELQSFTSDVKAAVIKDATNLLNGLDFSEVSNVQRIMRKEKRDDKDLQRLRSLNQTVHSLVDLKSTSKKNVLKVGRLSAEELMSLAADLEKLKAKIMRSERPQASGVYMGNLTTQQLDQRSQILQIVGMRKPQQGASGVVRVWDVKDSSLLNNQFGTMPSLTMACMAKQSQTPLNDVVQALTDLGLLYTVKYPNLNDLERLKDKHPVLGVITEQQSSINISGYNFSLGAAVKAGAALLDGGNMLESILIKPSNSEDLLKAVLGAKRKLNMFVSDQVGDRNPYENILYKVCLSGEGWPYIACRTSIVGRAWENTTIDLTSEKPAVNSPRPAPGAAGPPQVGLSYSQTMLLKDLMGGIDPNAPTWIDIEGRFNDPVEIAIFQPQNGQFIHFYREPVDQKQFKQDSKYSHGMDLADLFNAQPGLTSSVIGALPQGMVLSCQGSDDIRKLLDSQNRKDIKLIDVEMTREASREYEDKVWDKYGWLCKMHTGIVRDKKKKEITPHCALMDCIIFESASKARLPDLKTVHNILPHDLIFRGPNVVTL

Row | SMILES | Potency [1] | Potency [2] | Potency [3] | Potency [4] | Potency [5] | activity change, negative = inhibition [6] | Potency [6]
1 | C=C[C@@H]1CN2CCC1C[C@H]2[C@H](O)c1ccnc2ccc(OC)cc12 (some centres undefined) | inactive | inactive | inactive | inactive | inactive | -48.9% | –
2 | OC[C@@H](O)[C@@H](O)[C@H](O)[C@@H](O)CO | inactive | inactive | inactive | inactive | inactive | – | inactive
3 | c1cc(-c2sc(-c3ccncc3)c(-c3ccncc3)c2-c2ccncc2)ccn1 | inactive | inactive | inactive | inactive | inactive | – | inactive
4 | Cc1coc2c1C(=O)C(=O)c1c-2ccc2c1CCCC2(C)C | inactive | inactive | inactive | inactive | inactive | -20% | –
5 | COc1ccc2c(Oc3ccc(NC(=O)c4c(C)n(CC(C)(C)O)n(-c5ccccc5)c4=O)cc3F)ccnc2c1 | inactive | inactive | inactive | inactive | inactive | -8.07% | –
6 | COc1nccc(-c2c(-c3ccc(F)cc3)ncn2C2CCNCC2)n1 | inactive | inactive | inactive | inactive | inactive | – | inactive
7 | CNC(=O)c1cc(COc2nnc(Nc3ccc(Cl)cc3)c3ccoc23)ccn1 | inactive | inactive | inactive | inactive | inactive | -17% | –
8 | Nc1nc2c(c(=O)[nH]1)N(C=O)[C@H](CNc1ccc(C(=O)N[C@@H](CCC(=O)O)C(=O)O)cc1)CN2 | inactive | inactive | inactive | inactive | inactive | – | inactive
9 | CCc1c(O)cc(O)c(C(=O)c2ccc(OCCN3CCOCC3)c(OC)c2)c1CC(=O)N(CCOC)CCOC | 12.2 µM (active) | 6.11 µM (active) | 5.44 µM (active) | 3.43 µM (active) | inactive | -26.7% | –
10 | COc1ccc(-c2ccc3ncc4c(c3c2)n(-c2ccc(N3CCNCC3)c(C(F)(F)F)c2)c(=O)n4C)cn1 | 0.0022 µM (active) | inactive | inactive | inactive | 4.47 µM (active) | – | 3.16 µM (active)
11 | CCCCCCCCCCCC(CC1OC(=O)C1CCCCCC)OC(=O)C(CC(C)C)NC=O (centres undefined) | inactive | inactive | inactive | inactive | inactive | 0.438% | –
12 | CN(C)c1ccc(-c2nc3ncc(Cl)c(N4CCN(CC(=O)Nc5nccs5)CC4)c3[nH]2)cc1 | inactive | inactive | inactive | inactive | inactive | -16% [at 27.1 µM] | –
13 | N#CC1(c2ccc(NC(=O)c3cccnc3NCc3ccncc3)cc2)CCCC1 | inactive | inactive | inactive | inactive | inactive | – | inactive
14 | CNC(=O)c1ccc2cc(C3(O)CCn4cncc43)ccc2c1 (centres undefined) | inactive | inactive | inactive | inactive | inactive | -19.9% | –
